Source: PubChem BioAssay (National Center for Advancing Translational Sciences (NCATS))
The sample as a whole holds a higher share of hits than the screen did.
PTAP-TSG101 blk – blocks PTAP binding to human TSG101, validation; Q99816; Fluorescence polarization, FITC-PTAP peptide/Tsg101, 20 min; Potency, µM (highest dose often 115 µM), most hits filed as inhibitors; 44,000 tested, under 10 active; AID 1347069; note: potency is the fitted concentration of half-maximal effect; 0% is about no effect
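The Tsg101 binding domain, at 10 uM final, is mixed with compound and a FITC peptide bearing the PTAP motif (50 nM final). After 20 min at r.t., polarization is measured; actives defined by CRC class, efficacy cut-off 60% inhibition.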
B2AR arrestin ag – agonists recruiting beta-arrestin to human beta2-adrenergic receptor | HTLA Tango cells, beta-arrestin recruitment, luciferase luminescence, 18 h | P07550 | AID 1347077 | 44,000 tested, under 10 active | Potency, µM (doses to about 46.1 µM), actives largely listed as activators;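 note: potency is the fitted concentration of half-maximal effect; 0% = DMSO and full agonism = EC100 isoproterenol or metaproterenol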
Target sequence (P07550 whole entry, looked up): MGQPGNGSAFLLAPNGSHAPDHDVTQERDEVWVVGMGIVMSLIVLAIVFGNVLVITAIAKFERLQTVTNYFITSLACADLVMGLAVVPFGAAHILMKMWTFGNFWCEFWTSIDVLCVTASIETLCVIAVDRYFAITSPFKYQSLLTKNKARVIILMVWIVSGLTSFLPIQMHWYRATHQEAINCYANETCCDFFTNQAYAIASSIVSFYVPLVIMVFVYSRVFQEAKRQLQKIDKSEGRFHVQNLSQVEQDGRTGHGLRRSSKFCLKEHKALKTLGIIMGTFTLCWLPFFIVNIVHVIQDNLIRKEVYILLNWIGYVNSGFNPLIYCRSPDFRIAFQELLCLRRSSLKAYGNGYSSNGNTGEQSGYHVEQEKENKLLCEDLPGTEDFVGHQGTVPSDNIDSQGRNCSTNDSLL
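Tango cells (recombinant beta2-AR, beta-arrestin, tTA-driven luciferase), 1500/well in DMEM 1% FBS, treated 18 h at 37 °C with compounds up to 46 µM; luciferin mix added, luminescence read after 15 min; %activity curves fitted and curve-classed.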
FH mod – Identification of activators of human fumarate hydratase by quantitative high-throughput screening; FH coupled MDH/diaphorase resazurin fluorescence, 15 min; Potency, µM (titrated, usually from 79.9 µM), for inactives: top-dose activity change, negative = inhibition, hits mostly inhibitors; 54,000 tested, 0.22% active; AID 1347055, 2019; note: potency is the fitted concentration of half-maximal effect; % is set by controls: 0 for no effect and ±100 for the full control effect; the screen sought activators but most active calls are inhibition curves; nearly all actives have a fitted effect of over 45% in size
GALK inh – inhibitors of human galactokinase (GALK) | Potency, µM (titrated, usually from 57.5 µM), for the others: at the top dose activity, negative = inhibition, usual class: inhibitors | recombinant GALK, Kinase-Glo ATP luminescence, 1 h | P51570 | AID 1347072 | 44,000 tested, under 10 active;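 note: plate controls were full GALK reaction for no effect and reaction lacking GALK for full effect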
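Compounds were pinned into ATP buffer, then GALK-galactose mix was added (final 5 nM enzyme, 35 uM ATP, 100 uM galactose, pH 8.0). After 1 h at room temperature, Kinase-Glo Plus was added and luminescence read.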
NTMT1 inh – blocks human N-terminal methyltransferase 1 activity. 59,000 tested, 2.5% active. Potency, µM (highest dose often 114 µM), for the others: at the top dose activity change, negative = inhibition, hits mostly inhibitors. NTMT1 MTase-Glo SAH luminescence, purified enzyme. Q9BV86. AID 1645870;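 note: potency is the fitted concentration of half-maximal effect; plate controls were DMSO vehicle for no effect and no enzyme for full effect; nearly all actives have a fitted effect of over 65% in size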
Target sequence (Q9BV86 whole entry, looked up): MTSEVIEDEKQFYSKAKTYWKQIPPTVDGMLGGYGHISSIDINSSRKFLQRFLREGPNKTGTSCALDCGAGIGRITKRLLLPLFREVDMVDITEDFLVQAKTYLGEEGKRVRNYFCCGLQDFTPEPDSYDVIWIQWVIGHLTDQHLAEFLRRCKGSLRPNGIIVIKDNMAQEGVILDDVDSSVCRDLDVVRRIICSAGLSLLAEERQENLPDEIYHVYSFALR
* hit, by the source's call; i = inactive; ? = inconclusive; . = no result given; ! = repeats disagree; [ ] = dose if it differs, or a comment. Calls come from the whole dose curve; as a rule, active = well fitted curve in the direction sought with a large enough effect; inconclusive = small, poorly fitted or top-dose-only effect, or another doubt; inactive = no such curve, though single readings can be large; an effect the other way counts as inactive or inconclusive.

SMILES	PTAP-TSG101 blk	B2AR arrestin ag	FH mod	GALK inh	NTMT1 inh
CCOc1ccc(CCNC(=O)c2cc3sccc3n2Cc2ccc(F)cc2F)cc1OCC	.	.	.	.	18.0%
COc1cccc(C(=O)Nc2ccc3nc(N4CCC(C)CC4)cc(C)c3c2)c1	i	i	-23.5%	0.5%	10.8%
C#C[C@]1(O)CC[C@H]2[C@@H]3CCc4cc(O)ccc4[C@H]3CC[C@@]21C	.	.	-22.1%[53.3 µM]	.	11.2µM*!
COc1ccc(-c2nc(SCC(=O)Nc3ccc4c(c3)OCCO4)c(-c3ccccc3)[nH]2)cc1	i	i	?	4.3%	-2.0%
Oc1cc(O)cc(/C=C/c2ccc(O)c(O)c2)c1	.	.	3.55µM*!	.	35.5µM*
O=C(Cc1ccc(Cl)c(Cl)c1)Nc1ccc([S+](=O)([O-])Nc2nnc(-c3ccccn3)s2)cc1	.	.	.	.	79.4µM*
CCc1oc2ccccc2c1C(=O)c1cc(Br)c(O)c(Br)c1	.	.	-24.3%[53.3 µM]	.	79.4µM*
[N-]=[N+]=Nc1ccc(C(=O)CSC[C@H](NC(=O)CC[C@H](N)C(=O)O)C(=O)NCC(=O)O)cc1	.	.	31.6µM*	.	.
COc1ccc(C(=O)Nc2ccc3oc(-c4ccc5ccccc5c4)nc3c2)cc1Br	i	i	5.5%	1.4%	-2.6%
CCC1C(=O)N(C)c2cnc(Nc3ccc(C(=O)NC4CCC(N5CCN(CC6CC6)CC5)CC4)cc3OC)nc2N1C(C)C (stereo not given)	.	.	2.3%	.	?
O=C(Cc1ccc(Cl)c(Cl)c1)Nc1ccc(S(=O)(=O)O)cc1	.	.	.	.	27.2%
CNc1nc(-c2ccc3c(N)n[nH]c3c2)cc(N2C[C@@H](C(=O)NC3CCCCC3)CC[C@H]2C)n1	.	.	.	.	1.6%
COc1cc2ncnc(Nc3ccc(O)c(Br)c3)c2cc1OC	.	.	-7.2%	.	39.8µM*
O=C(O)c1ccc(O)c2ncc(-c3cccc(N4CCOCC4)c3)cc12	.	.	.	.	20.7%
CC(C)N1CCc2c(sc(NC(=O)c3ccccc3)c2-c2nc3ccccc3s2)C1	.	.	.	.	7.9%
COc1ccc(S(=O)(=O)N(CC(=O)Nc2cc(C)ccc2OC)Cc2ccccc2)cc1	i	i	?	-1.7%	2.51µM*
O=C(NO)c1cnc(NC2(c3cccc(F)c3)CCCCC2)nc1	.	.	.	.	15.6%
OCc1ccccc1O	.	.	0.0%[53.3 µM]	.	37.2%[57.5 µM]
COc1ccc(C(=O)Nc2ccc3oc(-c4cc(Cl)ccc4Cl)nc3c2)cc1Br	i	i	-2.8%	0.0%	79.4µM*
COc1ccccc1Nc1nn2c(=O)c3ccc(C(=O)NC4CCCCC4)cc3nc2s1	i	i	0.5%	-0.6%	16.5%
Cc1ccc2scc(N3CCN(c4cccc(C(F)(F)F)c4)CC3)c(=O)c2c1	i	i	7.6%	1.8%	-6.3%
Cc1ccc(S(=O)(=O)c2nnn3c2nc(NCc2ccc(F)cc2)c2sccc23)cc1	i	i	-7.7%	-4.0%	89.1µM*
COc1cccc(-c2nc(SCC(=O)Nc3ccc4c(c3)OCCO4)c(-c3ccccc3)[nH]2)c1	i	i	39.8µM*	-7.0%	-0.5%
CC1CCN(c2ccc(NC(=O)c3cccc(Cl)c3)cc2C(=O)O)CC1	i	i	-13.9%	3.0%	44.7µM*
COc1cc(/C=C(\C#N)C(=O)c2ccc(O)c(O)c2)cc(I)c1O	.	.	7.94µM*	.	.
SMILES	PTAP-TSG101 blk	B2AR arrestin ag	FH mod	GALK inh	NTMT1 inh
O=C(Cc1ccc(Cl)c(Cl)c1)Nc1ccc([S+](=O)([O-])Nc2ccc([N+](=O)[O-])cc2)cc1	.	.	.	.	-5.2%[57.5 µM]
O=S(=O)(Nc1ccc(-c2ccccc2)cc1)c1ccc(NCc2cccc(Cl)c2O)cc1	.	.	.	.	-0.2%
COc1ccc(Nc2cc(C(=O)NCc3ccccc3)c3ccccc3n2)c(OC)c1	i	i	-33.9%	7.5%	-3.5%
CCN(CC)C(=O)Cc1csc(NS(=O)(=O)c2cccc(Cl)c2C)n1	.	.	.	.	3.0%
CCCOc1ccc(/C=C/C(=O)Nc2sc(C)c(C)c2C(=O)OCC)cc1OC	i	i	0.3%	0.1%	79.4µM*
COc1ccc(C(=O)/C=C/c2cn(CC(O)CN3CCCCCC3)c3ccccc23)cc1OC (stereo not given)	i	i	-20.0%	-2.2%	44.7µM*
O=c1c2oc3ccccc3c2n(Cc2ccccc2)c(=O)n1Cc1ccco1	i	i	-17.0%	3.2%	89.1µM*
c1ccc2c(-c3cnn4cc(-c5ccc(N6CCNCC6)cc5)cnc34)ccnc2c1	.	.	-2.4%[53.3 µM]	.	56.2µM*!
CC(=O)N1CCN(c2ccc(OC[C@H]3CO[C@](Cn4ccnc4)(c4ccc(Cl)cc4Cl)O3)cc2)CC1	.	.	16.0%[53.3 µM]	.	21.5µM*!
COc1ccc2c(c1)Oc1nc(-c3ccc(C)cc3)nc(SCC(=O)Nc3cccc(C(=O)O)c3)c1C2	.	.	.	.	22.4µM*
COc1ccc(C(=O)Nc2ccc(N3CCN(c4ccccc4)CC3)c(C(=O)O)c2)cc1	i	i	-14.4%	-6.1%	17.7%
NC1CCC(Nc2nc(Nc3ccc(C(=O)N4CCCCC4)cc3)c3ncn(-c4cccc(F)c4)c3n2)CC1 (stereo not given)	.	.	12.2%[53.3 µM]	.	39.8µM*
Cc1cc(N[S+](=O)([O-])c2cc3c(cc2Cl)CCC(=O)N3)ccc1Cl	.	.	.	.	10.3%
CN(C)CCOc1ccc(-c2nc(-c3ccc4c(c3)CC/C4=N/O)c(-c3ccncc3)[nH]2)cc1	.	.	1.9%	.	25.1µM*
Cc1ccccc1CNC(=O)c1ccc2[nH]c(C)c(C)c2c1	i	i	-3.5%	-3.4%	79.4µM*
Cc1ccc2onc(CNC(=O)N3CCN(c4cccc(C(F)(F)F)c4)CC3)c2c1	i	i	-0.7%	-0.4%	15.9%
Cc1noc(C)c1-c1ccc2ncnc(NCc3ccc(C(F)(F)F)o3)c2c1	.	.	.	.	5.7%[57.5 µM]
Cc1cc(N[S+](=O)([O-])c2ccc(NC(=O)Cc3ccc(Cl)c([N+](=O)[O-])c3)cc2)no1	.	.	.	.	17.5%
COc1ccccc1N1CCN(c2ccc(NC(=O)c3ccc(C)cc3)cc2C(=O)O)CC1	i	i	-10.0%	-4.1%	?
COc1ccc(CNc2ccc(S(=O)(=O)Nc3nccs3)cc2)cc1O	.	.	.	.	3.9%
C=CC(=O)Nc1cccc(Nc2nc(Nc3ccccc3)ncc2C)c1	.	.	2.3%	.	44.7µM*
COc1cc(OC)c(NC(=O)Nc2cccc(OCc3cc(=O)n4ccccc4n3)c2)cc1Cl	i	i	-12.7%	2.6%	79.4µM*
C[C@]12CCC3[C@@H](CC[C@H]4NC(=O)C=C[C@]34C)[C@@H]1CC[C@@H]2C(=O)Nc1cc(C(F)(F)F)ccc1C(F)(F)F (stereo not given in full)	.	.	.	.	15.2%
